# CYP2C9 act = human CYP2C9 activators, primary screen, biochemical, luminescence; recombinant CYP2C9, luciferin-H conversion; active compounds read high; factor 1 = untreated enzyme, 0 = blocked; activation factor at 5 µM; actives 1.4% (n = 96,000);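 active = activation factor of 2 or more for CYP2C9 at a 5 µM dose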;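 note: 0 = sulfaphenazole-blocked wells and 1 = vehicle-only wells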
# Target sequence (P11712 whole entry, looked up): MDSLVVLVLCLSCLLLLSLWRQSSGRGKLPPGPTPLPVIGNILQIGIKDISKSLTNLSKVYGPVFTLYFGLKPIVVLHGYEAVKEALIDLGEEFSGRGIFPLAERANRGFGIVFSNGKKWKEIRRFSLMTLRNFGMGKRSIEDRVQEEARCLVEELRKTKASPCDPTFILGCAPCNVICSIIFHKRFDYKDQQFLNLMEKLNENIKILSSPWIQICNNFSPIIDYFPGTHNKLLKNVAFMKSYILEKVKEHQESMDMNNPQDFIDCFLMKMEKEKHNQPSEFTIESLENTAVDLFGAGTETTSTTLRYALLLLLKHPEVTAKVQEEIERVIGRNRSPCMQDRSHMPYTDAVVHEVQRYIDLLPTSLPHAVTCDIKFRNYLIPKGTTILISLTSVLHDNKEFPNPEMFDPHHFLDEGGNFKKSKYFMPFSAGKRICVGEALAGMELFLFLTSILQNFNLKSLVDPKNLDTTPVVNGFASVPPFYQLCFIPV
# Measles CPE = compounds protecting cells from measles virus cytopathic effect, primary screen, measles RdRp inhibitor project, single point, MLSMR library, absorbance | actives 1.5% (n = 140,000) | Measles virus-infected cells, CPE protection | protection (pct of control), % at 4 µM | AID 841, 2007; in the data active = protection mostly above about 24%, no sharp cut-off; inactive = mostly below about 26%
# CYP2C19 activ = human CYP2C19 activators, primary screen, biochemical, luminescence; activation factor at 5 µM; 96,000 tested, under 10 active; recombinant CYP2C19, luciferin-H EGE luminescence; active compounds read high; 0 = fully inhibited enzyme, 1 = untreated enzyme; AID 1025, 2008;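 active = activation factor of at least 2 at 5 µM in the primary screen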;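 note: 0 = wells with 2.5 mM tranylcypromine and 1 = vehicle-only wells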
# CYP2C9 inh = blockers of cytochrome P450 2C9 activity – biochemical, luminescence, ADME assay, primary screen; P11712; CYP2C9 Supersomes, luciferin-H conversion; inhibition, % at 5 µM; actives 20% (n = 96,000);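 active = blocking of liver enzyme CYP2C9 beyond about 50% at 5 µM, limit read from the data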
# CYP2C19 inhib = blockers of cytochrome P450 2C19 activity – biochemical, luminescence, ADME assay, primary screen; P33261; CYP2C19 Supersomes, luciferin-H EGE luminescence, 30 min; inhibition, % at 5 µM; actives 21% (n = 96,000); AID 778, 2007;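 active = CYP2C19 inhibition above a set limit at 5 µM in the primary screen, cut at about 50% in these data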;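 note: plate controls were negative control wells for no effect and 2.5 mM tranylcypromine positive control for full effect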
# The depositor's hits bear a star; x = not tested or not shown. An excerpt weighted towards active compounds, which were near 22% of everything screened.
SMILES,CYP2C9 act,Measles CPE,CYP2C19 activ,CYP2C9 inh,CYP2C19 inhib
CCOC(=O)c1c(NC(=O)CNCCO)sc(C)c1C,0.3,29.7,0.7,65.2*,33.1
Cc1ccc2sc(C)[n+](CCC(C)S(=O)(=O)[O-])c2c1 (configuration not stated),x,19.6,x,x,x
CCOC(=O)C1CCN(S(=O)(=O)c2cn(C)c(=O)n(C)c2=O)CC1,1.2,11.1,1.1,-18.3,-10.5
O=C(CN1CC(c2ccccc2)CC1=O)OCc1cccc(Br)c1 (configuration not stated),0.9,5.6,0.8,11.8,24.7
COc1cc(NC(=O)CCCC(=O)OCC(F)(F)C(F)F)nc(OC)n1,1.3,17.5,0.2,-32.2,75.8*
Cc1ccc(-c2csc(/C(C#N)=C/Nc3ccccc3SC(F)(F)F)n2)c(C)c1,x,30.9,x,x,x
COc1ccc(CNC(=O)C(C#N)c2nc3ccccc3nc2N2CCCC2)cc1 (configuration not stated),0.8,4.5,0.8,24.4,16.5
Cc1cc(C(=O)CN(Cc2ccc(F)cc2)S(=O)(=O)c2ccc3c(c2)OCCO3)c(C)n1C,0.3,16.9,0.4,66.4*,60.0*
CN(C)S(=O)(=O)N1CCN(S(=O)(=O)c2ccc(F)cc2)CC1,1,0.1,0.9,-0.5,13.0
COc1cc2[nH]c(=O)n(CCCCCC(=O)NCCc3c[nH]c4ccccc34)c(=O)c2cc1OC,0.3,19.9,0.4,66.9*,63.5*
CCC(=O)NCCc1c[nH]c2ccccc12,1.1,31.5,0.9,-8.4,11.8
O=S(=O)(c1ccc(Oc2ccc(Cl)cc2)c(S(=O)(=O)N2CCCCC2)c1)N1CCCCC1,0.6,6.3,0.9,38.9,8.2
Cc1ccc(N(C(=O)Cn2nnc3ccccc32)C(C(=O)NCc2ccco2)c2cccnc2)cc1 (configuration not stated),0.9,5.6,0.3,6.1,65.0*
CCN(CC)S(=O)(=O)c1cccc(-c2nnc(SCCCC(=O)c3ccccc3)o2)c1,0.4,22.5,0.2,64.1*,76.1*
O=C(C1CCN(S(=O)(=O)c2ccccc2)CC1)N1CCOCC1,0.9,8.1,0.9,6.5,8.3
CCOc1ccc2c(c1)OC(c1ccc(OC)cc1)(C(F)(F)F)NC2=O (configuration not stated),x,8.0,x,x,x
COc1ccc(NC(=O)CSc2nccc(C)n2)cc1,1,13.6,0.5,-4.5,50.7*
Cc1nc(NCCc2ccc(F)cc2)c(C#N)c(C)c1[N+](=O)[O-],x,4.4,x,x,x
COc1ccc(S(=O)(=O)Oc2ccc3c(c2)O/C(=C\c2cccnc2)C3=O)cc1,0.1,5.9,0.3,91.9*,74.8*
Cc1cc(C)c(S(=O)(=O)N2CCN(c3ccc([N+](=O)[O-])c(-n4nc(C)cc4C)c3)CC2)c(C)c1,0.4,2.2,0.8,60.2*,18.4
O=C(CSc1nnnn1Cc1ccccc1)Nc1ccc2c(c1)OCCO2,0.2,3.1,0.2,83.4*,82.3*
CN(C)S(=O)(=O)c1cccc(-c2nnc(SCc3ccc4c(c3)OCCO4)o2)c1,0.1,-1.5,0.4,92.5*,64.0*
O=C(O)CCC(=O)N1CCc2cc(S(=O)(=O)NC3CCCC3)ccc21,1.1,26.9,1.2,-6.7,-16.5
O=c1[nH]c2cc3c(cc2cc1C(c1nnnn1C1CCCCC1)N1CCSCC1)OCCO3 (configuration not stated),x,14.8,x,x,x
CCOC(=O)Cn1nc(/C=C/c2ccccc2)ccc1=O,0.9,15.5,1,14.9,2.2
SMILES,CYP2C9 act,Measles CPE,CYP2C19 activ,CYP2C9 inh,CYP2C19 inhib
COc1ccc([N+](=O)[O-])cc1NC(=O)C(C)Sc1nc(C)c(C)c(C)n1 (configuration not stated),x,8.4,x,x,x
COC(=O)c1cc(C(=O)OC)n(Cc2ccc(Cl)cc2Cl)n1,1.1,0.7,0.7,-6.2,25.5
CSc1ccc(S(=O)(=O)NC2CCCCCC2)cc1,0.8,11.4,0.1,22.8,95.0*
COC(=O)c1c(-c2ccc(Br)cc2)csc1NC(=O)Cc1ccc(OC)c(OC)c1,0.4,20.8,0.7,63.2*,30.6
CCCn1c(SCC(=O)NC2CCCCC2)nnc1-c1ccncc1,0.9,5.6,0.4,9.6,64.6*
Cc1cccc(N/C(=N\S(=O)(=O)c2ccccc2)C(F)(F)F)c1,0.4,5.7,1.1,56.2*,-10.9
COc1cccc(CN(C)CC(=O)NC(=O)NCc2ccco2)c1,0.7,11.7,0.4,28.9,58.1*
O=C1C2ON(c3ccccc3)C(c3cccnc3)C2C(=O)N1c1ccc(Cl)c(Cl)c1 (configuration not stated),0.5,3.5,0.3,46.2,67.5*
CN(C)c1cccc(C(=O)Nc2ccc3nc4n(c(=O)c3c2)CCCCC4)c1,0.2,8.5,0.2,76.1*,76.1*
NC(=O)c1cc2ccc(O)cc2oc1=Nc1ccccc1,0.9,29.8*,1.1,12.7,-8.0
CCN1CCN(CCNC(=O)CCCCCn2c(=O)[nH]c3cc(C(=O)OC)ccc3c2=O)CC1,0.5,19.7,0.8,53.4*,17.0
CC(C1CC1)N(C(=O)NC1CCS(=O)(=O)C1)c1ccccc1 (configuration not stated),1.1,2.8,1,-14.2,-3.3
COc1cccc(CNC(=O)Cn2cccc2)c1,0.8,0.1,0.5,22.1,45.8
CC(=O)c1cccc(Nc2nc(=O)c3cccnc3s2)c1,0.2,7.1,0.3,78.2*,74.1*
CCOC(=O)c1sc(NC(=O)c2ccc(S(=O)(=O)N3CCOCC3)cc2)nc1-c1ccccc1,x,11.8,x,x,x
O=C(CSCc1c(Cl)cccc1Cl)NCC1CCCO1 (configuration not stated),1.5,6.1,0.9,-53.8,6.7
CC1CCCN(CC(=O)Nc2ccc(S(=O)(=O)NC3CCCCC3)cc2)C1 (configuration not stated),0.5,5.2,0.2,52.1*,78.3*
N#CC1=C(S)N(c2ccccc2)C(c2ccc(-c3ccccc3Cl)o2)NC1=O (configuration not stated),x,13.2,x,x,x
COc1ccccc1CNC(=O)C(C)NS(=O)(=O)c1ccccc1 (configuration not stated),0.5,17.7,0.6,46.5,37.2
COc1ccc(C)cc1NC(=O)CN(C)S(=O)(=O)c1cccs1,2.3*,2.3,0.1,-134.4,89.3*
CC1CCCN(CC(=O)Nc2ccc(S(=O)(=O)N3CCCCC3)cc2)C1 (configuration not stated),x,7.3,x,x,x
COC(=O)c1cccc(NC(=O)C2COc3ccccc3O2)c1 (configuration not stated),0.4,3.2,0.3,60.0*,67.1*

# Screening data as filed in PubChem BioAssay.
